The nature of test [1]: E. coli DRC41 culture turbidity changes, primary screen, E. coli filamentation inducer project, strain DRC41, OD650, 48 h (AID 1152).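 Further: E. coli MC1000 strain DRC41 lacking acrAB efflux pump and sulA.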 Particulars: E. coli DRC41 (acrAB sulA), higher = more signal, called active from +8 up or from −8 down.
Test [2] can be described thus: small-molecule binders of probe aLefty1, primary screen, biochemical, small-molecule microarray, 635/667 nm fluorescence (AID 1153).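 Further: score merges spot fluorescence with signal-to-noise ratio from the scanned slide images.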 Particulars: higher = more signal.
Test [3] can be described thus: PSAC antagonists in infected red cells, primary screen, cell-based, P. falciparum Indochina, OD700, 1 h (AID 1154). The note with it: P. falciparum Indochina infected RBC osmotic lysis, higher = more signal, called active from +8 up or from −8 down.
Test [4] is described as follows: PSAC antagonists in infected red cells, primary screen, cell-based, P. falciparum Indochina, OD700, 2 h (AID 1155).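 Further: lysis reports solute entry through the parasite surface anion channel PSAC; channel blockers reduce lysis of infected cells.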 The note with it: P. falciparum Indochina infected erythrocytes, osmotic lysis OD700; higher = more signal, called active from +8 up or from −8 down.
Test [5] is described as follows: osmotic lysis modulators in infected erythrocytes, primary screen, PSAC antagonist project, cell-based, P. falciparum Indochina, OD700, 3 h (AID 1156). Particulars: higher = more signal, called active from +8 up or from −8 down.
A short description of test [6]: PSAC antagonists in infected red cells, primary screen, cell-based, P. falciparum Indochina, OD700, 18 h (AID 1157). The note with it: P. falciparum Indochina infected erythrocytes, osmotic lysis OD700, 18 h; higher = more signal, called active from +8 up or from −8 down.
Test [7] can be described thus: modulators of S6 phosphorylation in cells, primary screen, cell-based, A549, cytoblot, luminescence, serum-stimulated (AID 1158).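 Further: serum-stimulated A549 lung adenocarcinoma cells; signal is phosphorylated S6 detected by cytoblot immunostaining with HRP secondary.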 Particulars: A549 phospho-S6 cytoblot, 5 h, higher = more signal.
The target of test [8] is NADPH oxidase 2 (Homo sapiens) (UniProt P04839). The test can be described thus: NOX2-dependent H2O2 signal modulators, primary screen, NOX inhibitor project, cell-based, HEK293-NOX2, PMA-stimulated, Amplex Red fluorescence (AID 1159). Further: test concentration not given here. Particulars: 45 min, higher = more signal, called active from +8 up or from −8 down.
Test [9] addresses NADPH oxidase 4 (Homo sapiens) (UniProt Q9NPH5). The test can be described thus: NOX4-dependent H2O2 signal modulators, primary screen, NOX inhibitor project, cell-based, HEK293-NOX4, tetracycline-induced, Amplex Red fluorescence (AID 1160). The note with it: 45 min, higher = more signal, called active from +8 up or from −8 down.
For test [10], the target named is NADPH oxidase 5 (Homo sapiens) (UniProt Q96PH1). The test can be described thus: NOX5-dependent H2O2 signal modulators, primary screen, NOX inhibitor project, cell-based, HEK293-NOX5, Amplex Red fluorescence (AID 1161). Particulars: HEK293-NOX5, ionomycin, 45 min, higher = more signal.
Test [11] is described as follows: A549 cell viability effects, profiling panel, calcein-AM fluorescence, 48 h, basal (AID 1162). Further: test concentration not given here. Particulars: higher = more signal.
A short description of test [12]: adipocyte viability effects, profiling panel, cell-based, 3T3-L1 adipocytes, calcein-AM fluorescence, 48 h, basal (AID 1163). Further: test concentration not given here. The note with it: 3T3-L1 adipocytes viability, higher = more signal.
Test [13] can be described thus: HepG2 cell viability effects, profiling panel, calcein-AM fluorescence, 48 h, basal (AID 1164). Further: test concentration not given here. Particulars: higher = more signal.
Test [14] is described as follows: MM1S cell viability effects, profiling panel, calcein-AM fluorescence, 48 h, basal (AID 1165).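 Further: viability of MM1S multiple myeloma cells under basal unstimulated conditions; test concentration not given here.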 Particulars: higher = more signal.
The nature of test [15]: basal RPMI8226 viability, no added stimulus, profiling panel, cell-based, calcein-AM fluorescence, 48 h, PK04 Diversity Set (AID 1166).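 Further: cells grown under basal conditions without added stimulus; test concentration not given here.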 Particulars: RPMI8226 myeloma viability, higher = more signal.
Test [16] can be described thus: basal HepG2 mitochondrial membrane potential changes, profiling panel, cell-based, JC-1 fluorescence, 24 h, 100 nL compound (AID 1167). Further: test concentration not given here. The note with it: higher = more signal.
Test [17] in a line: basal 3T3-L1 adipocyte mitochondrial potential changes, profiling panel, cell-based, JC-1 fluorescence, 3T3-L1 adipocytes, 24 h, 100 nL compound (AID 1168). Further: test concentration not given here. Particulars: JC-1 mitochondrial fluorescence, higher = more signal, called active from +8 up or from −8 down.
The nature of test [18]: basal RPMI8226 mitochondrial membrane potential changes, profiling panel, cell-based, JC-1 fluorescence, 24 h, 100 nL compound (AID 1169). Further: test concentration not given here. The note with it: RPMI8226 myeloma, JC-1 mitochondrial potential fluorescence, higher = more signal.
Test [19] in a line: basal MM1S mitochondrial membrane potential changes, profiling panel, cell-based, JC-1 fluorescence, 24 h, 100 nL compound (AID 1170). Further: test concentration not given here. The note with it: higher = more signal.
The nature of test [20]: A549 lung cancer cell viability effects, profiling panel, resazurin fluorescence, 24 h, PK04 Diversity Set (AID 1171). Further: test concentration not given here. The note with it: higher = more signal, called active from +8 up or from −8 down. (Resazurin is reduced to fluorescent resorufin, in cell work by metabolically active cells.)

Active and inactive are the calls of the source.

Sequence of NADPH oxidase 4 (Homo sapiens) (Q9NPH5 whole entry, looked up): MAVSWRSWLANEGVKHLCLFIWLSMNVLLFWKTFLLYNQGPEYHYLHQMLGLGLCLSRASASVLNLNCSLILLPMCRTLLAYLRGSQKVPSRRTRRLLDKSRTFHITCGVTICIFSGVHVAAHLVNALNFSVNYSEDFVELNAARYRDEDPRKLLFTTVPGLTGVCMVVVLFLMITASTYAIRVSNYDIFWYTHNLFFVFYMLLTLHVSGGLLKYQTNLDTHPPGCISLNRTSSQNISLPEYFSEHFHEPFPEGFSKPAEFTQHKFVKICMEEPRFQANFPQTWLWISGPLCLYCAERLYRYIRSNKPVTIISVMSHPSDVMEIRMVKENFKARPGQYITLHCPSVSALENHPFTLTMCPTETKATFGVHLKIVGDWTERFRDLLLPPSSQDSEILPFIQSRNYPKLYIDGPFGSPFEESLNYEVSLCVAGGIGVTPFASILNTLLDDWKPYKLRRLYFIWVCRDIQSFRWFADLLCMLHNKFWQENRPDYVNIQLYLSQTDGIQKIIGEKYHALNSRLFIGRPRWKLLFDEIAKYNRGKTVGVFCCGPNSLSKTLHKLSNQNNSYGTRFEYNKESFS
Sequence of NADPH oxidase 2 (Homo sapiens) (P04839 whole entry, looked up): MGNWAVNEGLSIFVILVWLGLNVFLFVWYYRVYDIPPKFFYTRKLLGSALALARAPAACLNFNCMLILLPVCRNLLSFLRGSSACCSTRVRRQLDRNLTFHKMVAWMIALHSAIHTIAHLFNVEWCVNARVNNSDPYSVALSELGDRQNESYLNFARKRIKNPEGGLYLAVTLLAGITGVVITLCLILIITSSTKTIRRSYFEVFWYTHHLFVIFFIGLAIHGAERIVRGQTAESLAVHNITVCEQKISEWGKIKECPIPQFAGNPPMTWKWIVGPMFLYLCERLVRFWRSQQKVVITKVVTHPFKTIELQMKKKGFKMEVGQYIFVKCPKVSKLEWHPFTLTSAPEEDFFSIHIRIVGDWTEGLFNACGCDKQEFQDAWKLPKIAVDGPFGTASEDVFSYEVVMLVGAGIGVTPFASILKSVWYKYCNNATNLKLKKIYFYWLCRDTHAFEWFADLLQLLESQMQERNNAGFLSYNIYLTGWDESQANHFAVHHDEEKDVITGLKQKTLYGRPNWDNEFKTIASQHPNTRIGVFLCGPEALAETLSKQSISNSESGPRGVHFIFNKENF
Sequence of NADPH oxidase 5 (Homo sapiens) (Q96PH1 whole entry, looked up): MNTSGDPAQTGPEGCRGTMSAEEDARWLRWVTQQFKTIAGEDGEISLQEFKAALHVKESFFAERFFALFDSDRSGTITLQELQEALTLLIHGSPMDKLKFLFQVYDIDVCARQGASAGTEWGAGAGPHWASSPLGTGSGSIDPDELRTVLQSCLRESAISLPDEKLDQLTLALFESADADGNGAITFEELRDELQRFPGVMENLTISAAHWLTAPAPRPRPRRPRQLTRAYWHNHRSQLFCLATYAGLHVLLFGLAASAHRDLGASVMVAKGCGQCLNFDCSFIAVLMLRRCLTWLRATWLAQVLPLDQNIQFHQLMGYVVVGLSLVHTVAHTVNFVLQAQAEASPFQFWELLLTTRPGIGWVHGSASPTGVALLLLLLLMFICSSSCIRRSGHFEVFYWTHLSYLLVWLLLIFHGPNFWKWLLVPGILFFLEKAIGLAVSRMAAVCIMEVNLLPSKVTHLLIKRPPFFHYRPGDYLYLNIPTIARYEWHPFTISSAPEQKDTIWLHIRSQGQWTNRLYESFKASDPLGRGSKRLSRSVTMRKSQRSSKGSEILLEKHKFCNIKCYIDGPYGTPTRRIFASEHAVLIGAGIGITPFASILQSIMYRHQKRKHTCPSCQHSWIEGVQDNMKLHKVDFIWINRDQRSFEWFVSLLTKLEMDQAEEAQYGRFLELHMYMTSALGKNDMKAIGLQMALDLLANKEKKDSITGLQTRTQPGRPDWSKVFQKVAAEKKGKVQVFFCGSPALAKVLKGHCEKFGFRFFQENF

Consider `C=C(/C(=C/C[C@@H](OC(=O)c1ccncc1)c1ccc(CO)o1)c1cc(C(=O)OC)ccc1OC)C(C)C`, for which the z-score is 0.694 (inactive) in test [1]; 6.4 (inactive) in test [3]; 1.47 (inactive) in test [4]; 2.63 (inactive) in test [5]; 0.529 (inactive) in test [6]; 0.57 in test [7]. For the same molecule, the z-score in test [8] was -0.0543 (inactive); in test [9] it was -0.699 (inactive); in [10] it was -0.86; in [11], 0.621; in test [12], -0.619; in [13], 0.486. The z-score in [14] was -2.99; in test [15], -2.18; in test [16], 0.654; in test [17], -0.369 (inactive); in [18], -0.688; in [19], -1.97. For the same molecule, in test [20], the z-score was -0.0675 (inactive). The composite z-score in test [2] was determined as 0.107.

Turning to `CCN(CC)c1ccc(N2CC=CC34O[C@@H]5C=CCOC(=O)[C@@H]5[C@H]3C(=O)N(CCCCCO)[C@@H]4C2=O)cc1` (stereo not given in full), the z-score was 0.825 (inactive) in [1]; 1.29 (inactive) in test [3]; 0.172 (inactive) in test [4]; 1.36 (inactive) in test [5]; 0.113 (inactive) in test [6]; -0.491 in test [7]. Further, the z-score was 0.766 (inactive) in [8]; 0.449 (inactive) in [9]; 1.67 in [10]; -0.46 in [11]; 1.1 in test [12]; -0.0753 in test [13]. The z-score is -0.0913 in [14]; 0.199 in test [15]; 0.497 in test [16]; 0.876 (inactive) in test [17]; 0.0564 in test [18]; 1.65 in test [19]. In test [20], the z-score was -0.0833 (inactive). Also, the composite z-score in [2] worked out at 0.271.

In the case of `CN(C)CCCC[C@@H]1NC(=O)[C@@H]2C[C@H](C(=O)NCCCCCCN)[C@H](c3ccc(O)cc3)N2C1=O`, the z-score in test [1] is -0.337 (inactive); in test [3], 1.98 (inactive); in test [4], 0.288 (inactive); in test [5] it was 1.28 (inactive); in [6], 0.229 (inactive); in [7], -0.648. Also, the z-score was 1.46 (inactive) in test [8]; -0.964 (inactive) in test [9]; 1.01 in test [10]; -0.215 in test [11]; 0.958 in test [12]; -0.544 in [13]. Also, the z-score in [14] is 0.405; in [15], 0.483; in test [16], -1.36; in test [17], -0.0708 (inactive); in test [18], 0.576; in [19] it was 0.213. The z-score in [20] is 0.291 (inactive). The molecule further yielded a composite z-score in test [2] of 1.37.

For `COc1ccccc1CN1C(=O)c2ccccc2[C@](Cc2ccccc2I)(C(=O)NC2CC2)[C@@H]1c1ccc(CO)cc1`, the z-score was 0.203 (inactive) in test [1]; 11.4 (active) in [3]; 1.35 (inactive) in test [4]; 2.38 (inactive) in test [5]; 0.99 (inactive) in [6]; -0.154 in [7]. Moreover, the z-score in test [8] is -0.975 (inactive); in [9], -0.89 (inactive); in [10], -2.08; in [11] it was -0.741; in test [12], -0.475; in test [13], -0.468. The z-score in [14] is -0.664; in [15] it was -1.54; in [16], 1.32; in test [17], 0.424 (inactive); in [18], -1.04; in [19], -0.508. For the same molecule, the z-score in [20] is -0.264 (inactive). Moreover, in test [2], the composite z-score was -0.25.

For the molecule `C=CCC(OC(C)=O)[C@@H]1[C@@H](N(Cc2cc3ccccc3o2)C(=O)c2cccc3ccccc23)c2cc(OCCCO)ccc2N1C(=O)Cc1ccc2ccccc2c1` (stereo not given in full), the z-score in test [1] is -0.288 (inactive); in [3] it was 2.06 (inactive); in test [4] it was 0.231 (inactive); in [5], -0.336 (inactive); in test [6], 0.332 (inactive); in test [7], 0.778. Besides, the z-score in [8] was 0.39 (inactive); in test [9], -1.46 (inactive); in test [10], -2.19; in test [11], 0.206; in test [12], 0.753; in test [13], 0.381. Further, the z-score is 0.791 in [14]; -1.08 in test [15]; 2.07 in [16]; -0.858 (inactive) in [17]; 0.313 in test [18]; -0.963 in test [19]. The z-score in test [20] was -1.05 (inactive). Also, in [2], the composite z-score is -0.0547.

Take `C=CCOC(=O)[C@@H]1[C@H]2C(=O)O[C@H](c3ccccc3)[C@H](c3ccccc3)N2[C@H](c2ccc(OCCOC(=O)[C@H]3C[C@H]4C(=O)N[C@@H](Cc5ccccc5)C(=O)N4[C@H]3c3ccc(O)cc3)cc2)[C@@]12C(=O)Nc1ccc(I)cc12`: the z-score in test [1] was -1.78 (inactive); in test [3], 6.54 (inactive); in test [4] it was 5.05 (inactive); in test [5], -2.73 (inactive); in [6], 2.58 (inactive); in [7], -1.77. The z-score in test [8] was 3.07 (inactive); in test [9], 0.471 (inactive); in test [10], 3.69; in test [11], -0.688; in [12] it was -0.724; in test [13], -0.0809. Moreover, the z-score in test [14] was -3.46; in test [15], -2.98; in test [16] it was -0.638; in [17], 1.43 (inactive); in test [18], -0.609; in test [19], -1.4. Besides, the z-score in [20] was -0.0596 (inactive). In test [2], this molecule had a composite z-score of -0.539.

For the molecule `[N-]=[N+]=NCc1ccccc1C[C@@]1(C(=O)NCc2ccccc2)N=C(c2ccc(OCCCO)cc2)O[C@@H]1c1ccccc1CN=[N+]=[N-]`, the z-score in [1] was 0.561 (inactive); in test [3], 26.1 (active); in test [4] it was 15.3 (active); in [5], 1.58 (inactive); in test [6], 1.87 (inactive); in [7], -0.633. In addition, the z-score is -1.03 (inactive) in [8]; -0.17 (inactive) in test [9]; -0.353 in test [10]; -0.293 in [11]; -0.0193 in [12]; 0.236 in [13]. The z-score in [14] was -0.645; in test [15] it was -1.13; in [16] it was 0.0212; in test [17], -0.835 (inactive); in test [18] it was -0.66; in test [19], -1.32. Besides, in [20], the z-score was 1.01 (inactive). Moreover, the composite z-score in test [2] amounted to 0.7.

As to `[N-]=[N+]=Nc1ccccc1[C@@H]1OC(c2ccc(OCCCO)cc2)=N[C@]1(CCS(=O)(=O)c1ccccc1)C(=O)O`, the z-score in [1] is 0.604 (inactive); in test [3], 28.8 (active); in [4], 24.4 (active); in test [5], 0.971 (inactive); in [6], 4.63 (inactive); in test [7], -0.067. In addition, the z-score in test [8] is -2.5 (inactive); in test [9], -0.0168 (inactive); in test [10], 0.778; in [11], 0.926; in test [12], -0.149; in [13], 0.846. The z-score in test [14] was -0.57; in test [15], -1.47; in test [16], -3.18; in test [17] it was -1.07 (inactive); in test [18], -0.373; in test [19] it was -1.17. Also, the z-score in [20] was 0.343 (inactive). This molecule also came in with a composite z-score in test [2] of 0.568.

`O=C1C2C=CC(C(O)c3ccc(B(O)O)cc3)N(Nc3ccc([N+](=O)[O-])cc3)C2C(=O)N1c1ccccc1` (stereo not given): the z-score in test [1] is -1.07 (inactive); in test [3] it was 2.01 (inactive); in test [4] it was 1.21 (inactive); in [5], 0.136 (inactive); in [6] it was 0.606 (inactive); in test [7], -0.537. Further, the z-score in test [8] is -1.73 (inactive); in test [9], -0.374 (inactive); in [10], -3.79; in [11], -2.05; in [12], -0.167; in [13] it was -5.4. The z-score was 0.0297 in test [14]; -4.09 in test [15]; -1.66 in test [16]; 3.71 (inactive) in [17]; -0.213 in test [18]; -1.22 in [19]. For the same molecule, the z-score in test [20] was 0.0312 (inactive). The composite z-score in [2] is 0.363.

The record behind these values is PubChem BioAssay.
